Screens (PubChem BioAssay)
DT40 TDP1 no CPT – qHTS for Inhibitors of human tyrosyl-DNA phosphodiesterase 1 (TDP1): qHTS in cells in absence of CPT; Potency, µM (titrated, usually from 46.2 µM), inactives show at the top dose activity change, negative = growth inhibition, hits mostly inhibitors; actives 15% (n = 420,000); AID 686978, 2013; DT40 Tdp1-/- hTDP1 cells, no CPT, ATP luminescence, 48 h; note: potency is the fitted concentration of half-maximal effect; % is set by controls: 0 for no effect and ±100 for the full control effect; nearly all actives have a fitted effect of over 55% in size
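Compound effects on proliferation are scored in DT40 Tdp1-/-;hTDP1 cells in the absence of CPT. ATP levels (CellTiter-Glo luminescence) are recorded after a ≥48 hr, 37 °C incubation.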
TDP1 cell CPT – DT40-hTDP1 cell growth loss with CPT; chicken DT40 Tdp1-/-;hTDP1 cells + 20 nM CPT, ATP luminescence, 48 h; Potency, µM (top dose mostly 46.2 µM), for the others: at the highest dose activity change, negative = growth inhibition, most hits filed as inhibitors; actives 12% (n = 420,000); note: potency is the fitted concentration of half-maximal effect; % is set by controls: 0 for no effect and ±100 for the full control effect; nearly all actives have a fitted effect of over 55% in size
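Cell growth measured by CellTiter-Glo luminescence after a minimum 48 h, 37 C compound exposure with 20 nM CPT in Tdp1-knockout DT40 cells stably expressing hTDP1, seeded 400/well; qHTS titration format.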
TGFb inhibitor – blocks TGF-b signaling | HepG2 CAGA-GFP TGF-b/SMAD3 reporter, GFP fluorescence, 18 h; TGF-beta stimulated, 500 pg/mL final | Potency, µM (titrated, usually from 46.1 µM), for inactives: at the top dose activity, negative = inhibition, most hits filed as inhibitors | actives 1.2% (n = 410,000) | AID 588855; note: potency is the fitted concentration of half-maximal effect; % is set by controls: 0 for no effect and ±100 for the full control effect; nearly all actives have a fitted effect of over 65% in size
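First, reporter cells (HEPG2 CAGA-GFP) rested 2 h at 37 degrees C. Next, compounds were pinned in and TGF-beta added to 500 pg/mL final. After 18 h, GFP was imaged per cell and summed per well.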
TDP1 inh – inhibitors of human tyrosyl-DNA phosphodiesterase TDP1. Q9NUW8. recombinant TDP1, AlphaScreen DNA substrate cleavage. Potency, µM (series often up to 130 µM), inactives show top-dose activity change, negative = inhibition, usual class: inhibitors. actives 0.28% (n = 350,000). AID 485290; note: potency is the fitted concentration of half-maximal effect; % is set by controls: 0 for no effect and ±100 for the full control effect; nearly all actives have a fitted effect of over 40% in size
Target sequence (Q9NUW8 whole entry, looked up): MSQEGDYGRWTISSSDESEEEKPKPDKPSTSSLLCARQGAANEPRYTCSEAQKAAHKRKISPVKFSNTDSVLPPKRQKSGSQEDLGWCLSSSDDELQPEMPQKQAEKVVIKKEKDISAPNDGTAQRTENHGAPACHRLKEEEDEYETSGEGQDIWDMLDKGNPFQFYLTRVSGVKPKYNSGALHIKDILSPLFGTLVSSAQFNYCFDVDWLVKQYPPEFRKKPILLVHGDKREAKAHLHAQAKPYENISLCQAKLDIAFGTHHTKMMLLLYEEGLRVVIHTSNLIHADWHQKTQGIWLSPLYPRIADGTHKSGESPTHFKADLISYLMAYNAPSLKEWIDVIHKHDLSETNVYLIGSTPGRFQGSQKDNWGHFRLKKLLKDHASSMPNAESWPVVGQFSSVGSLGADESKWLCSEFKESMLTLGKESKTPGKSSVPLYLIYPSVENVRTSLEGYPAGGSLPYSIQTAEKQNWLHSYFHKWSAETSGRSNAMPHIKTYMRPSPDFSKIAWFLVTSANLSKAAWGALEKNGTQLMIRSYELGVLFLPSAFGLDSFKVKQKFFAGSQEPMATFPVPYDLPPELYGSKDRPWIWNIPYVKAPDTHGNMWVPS
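Compounds were preincubated with Tdp1 (1 nM final) for 15 min at room temperature before substrate (15 nM final) started a 5 min reaction; beads (10 ug/ml final) were then added for 10 min before AlphaScreen detection.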
HepG2 viability – counter-screen for TGF-b inhibitors: cytotoxicity in HepG2 cells. AID 588856. Potency, µM (highest dose often 46.1 µM), without a hit: at the highest dose activity change, negative = cytotoxicity, usual class: cytotoxic. actives 0.76% (n = 410,000). HepG2 CAGA-GFP viability, ATP luminescence, 18 h; note: potency is the fitted concentration of half-maximal effect
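CellTiter-Glo luminescence gave cytotoxicity after 18 hours at 37 degrees C. The cells were HepG2 CAGA-GFP in 1% FBS DMEM, stimulated with 500 pg/mL TGF-beta after compound addition. %Activity was normalised to no-cell wells (complete cell-killing) and DMSO (no toxicity), and curves were fitted and classified.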
IL-1B inflam inh – inhibitors of inflammasome signaling (IL-1 beta secretion) | activity change, % at 57.5 µM | THP-1 LPS/ATP IL-1B secretion, AlphaLISA, 16 h; stronger effect = lower value | AID 743279 | actives 4.7% (n = 360,000); in the data active = activity change below about -50%; inconclusive = mostly about -30% to -49%; note: % is set by controls: 0 for no effect and ±100 for the full control effect
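THP-1 cells pretreated 1 hr with compounds (up to 57.5 uM final), then stimulated with LPS (250 ng/mL final) plus ATP (1.25 mM final); secreted IL-1B measured by AlphaLISA after 16 hr, decreased signal indicating inhibition.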
* = called active by the depositor; ? = inconclusive; · = not tested or not shown; [ ] = remark or other dose. The list is not random: actives were taken first. Their share in the collection is about 18%. Unless noted, calls come from the whole dose curve; as a rule, active = well fitted curve in the direction sought with a large enough effect; inconclusive = small, poorly fitted or top-dose-only effect, or another doubt; inactive = no such curve, though single readings can be large; an effect the other way counts as inactive or inconclusive.

SMILES | DT40 TDP1 no CPT | TDP1 cell CPT | TGFb inhibitor | TDP1 inh | HepG2 viability | IL-1B inflam inh
NNS(=O)(=O)c1ccc(Cc2ncc(C(F)(F)F)cc2Cl)s1 | 6% | -7% | 1% | 5% | 6% | 12
CCOc1ccc(CCNC(=O)c2cccc(S(=O)(=O)N3CCCCC3)c2)cc1OCC | 7.3µM* | 13µM* | -12% | -6% | -18% | -30
O=C(Cc1c[nH]c2ccccc12)NCc1ccc(Cl)cc1Cl | 1% | -10% | -16% | 4% | -22% | 12
Cc1ccc(Cl)cc1-n1c(CCC(=O)O)ccc1-c1cccs1 | 1% | 11% | -13% | · | -19% | ·
Cn1ccnc1/C(=N\NC(=O)c1ccccc1)c1cccc([N+](=O)[O-])c1 | ? | 3% | -14% | -3% | -20% | -51*
O=c1[nH]cnc(O)c1C(c1cccc([N+](=O)[O-])c1)c1c(O)nc[nH]c1=O | -11% | -1% | -1% | 5% | 1% | 1
Cc1cc(C)n2nc(C(=O)N/N=C/c3c4ccccc4cc4ccccc34)nc2n1 | 21µM* | 23µM* | ? | · | -34% | -8
CCOC(=O)C1C(=O)CC(C)(O)C(C(=O)OCC)C1c1cccs1 (centres undefined) | 0% | 8% | -7% | 2% | 3% | -1
COc1ccc(-c2[nH]c(-c3cccc(OC)c3)nc2SCC(=O)NC2CCCC2)cc1 | 23µM* | 21µM* | ? | 12% | -35% | -23
CN(C(=O)CSc1nnc(Nc2ccccc2)s1)c1c(N)n(Cc2ccccc2)c(=O)[nH]c1=O | ? | ? | ? | 7% | 2% | 1
COc1ccc(N(Cc2cccs2)C(=O)Nc2cccc(Cl)c2)cc1 | ? | ? | ? | -8% | -20% | ·
C[C@@H]1CCC(=O)N(CC[C@H](Oc2ccccc2)c2ccccc2)CC1 | 13µM* | ? | ? | · | -25% | -4
CC(CCc1ccccc1)NC(=O)C1CCN(C(=O)c2sccc2-n2cccc2)CC1 (centres undefined) | 21µM* | ? | -16% | 1% | -5% | -17
O=C(N/N=C/c1cccc2nccnc12)c1ccncc1 | ? | ? | -20% | 7% | 12% | 33
C[C@@H]1CN([C@@H](C)CO)C(=O)c2cc(NC(=O)C3CC3)ccc2O[C@@H]1CN(C)Cc1ccc(Cl)c(Cl)c1 | 23µM* | 21µM* | ? | 4% | -13% | ?
O=C1/C(=C/c2cccnc2)Oc2cc(OS(=O)(=O)c3ccc(F)cc3)ccc21 | ? | 10µM* | -4% | 8% | -4% | -22
CC(=O)Nc1cccc(NC(=O)c2ccco2)c1 | 12% | -9% | -4% | 9% | -20% | 26
COc1cc(/C=N/NC(=O)c2cc(-c3ccccc3)nc3ccccc23)cc(OC)c1O | ? | ? | 8% | · | -26% | 29
CC(Sc1nc2ccccc2[nH]1)C(=O)NC1CCCCC1C (centres undefined) | -17% | -18% | ? | 5% | -6% | -4
CCN(CC)C(=O)C1CCCN(c2ncnc3c2cnn3-c2ccc(Cl)cc2)C1 (centres undefined) | 18µM* | ? | -2% | · | -25% | -54*
COC(=O)C1C(=O)C2=C(CC1C)NC(C)=C(C(=O)OCCOc1ccccc1)C2c1ccc(C)o1 (centres undefined) | 16µM* | 23µM* | 21% | 5% | -15% | 0
Cc1ccc(-n2c(SCc3ccccc3F)nc3[nH]ncc3c2=O)cc1C | ? | ? | ? | 9% | -113% | ·
COc1cccc(NC(=O)C(=O)NCC(c2ccco2)N2CCc3ccccc3C2)c1 (centres undefined) | ? | ? | -1% | 0% | 8% | -7
CCOC(=O)C1C(=O)NC(SCC(=O)Nc2nccs2)=C(C#N)C1c1ccccc1OCC (centres undefined) | 13µM* | ? | -21% | 5% | 0% | -6
COc1ccc(S(=O)(=O)N(Cc2nc(-c3ccc(C)cc3)no2)C2CCCCC2)cc1 | 7.3µM* | 8.2µM* | ? | 2% | -26% | ·
SMILES | DT40 TDP1 no CPT | TDP1 cell CPT | TGFb inhibitor | TDP1 inh | HepG2 viability | IL-1B inflam inh
O=C(O)[C@@H]1CCCN1 | · | · | · | 0% | · | ·
Cc1c(Cl)cccc1Nc1nc(N)nc(CN2CCc3ccccc3C2)n1 | -14% | -15% | 0% | 5% | -18% | ?
COc1ccccc1-c1ccc2c(c1)C(C)(Cc1ccc(Cl)c(Cl)c1)C(=O)N2 (centres undefined) | ? | 21µM* | 14µM* | · | -101% | -13
O=C(NCC1Cc2cccc(-c3ccccn3)c2O1)c1cnn2cccnc12 (centres undefined) | 2% | -5% | · | · | · | ·
Cc1ccc(NC(=S)N2CCN(S(=O)(=O)c3ccccc3)CC2)cc1C | -2% | -12% | 0% | 2% | 3% | 7
COc1ccc(OCC(=O)N(Cc2cccs2)C2CCS(=O)(=O)C2)cc1 (centres undefined) | 1% | -2% | -1% | 3% | -1% | 9
Cc1ccc(Cn2c(CN3CCC(C(=O)NCC(C)c4ccccc4)CC3)cc3ccccc32)cc1 (centres undefined) | 26µM* | ? | 4% | -1% | -4% | ·
COC(=O)c1nc(N)sc1-c1ccc(Cl)c(Cl)c1 | ? | 10% | 14% | · | 9% | ?
COC(=O)CC1Oc2ccc(F)cc2-n2cc(-c3ccc(C)cc3)nc21 (centres undefined) | 7.3µM* | 9.2µM* | -6% | 5% | -57% | ·
CC(C)(C)OC(=O)NCc1ccc(CNC(=O)c2[nH]cnc2C(=O)N[C@@H](Cc2ccccc2)C(=O)OCc2ccccc2)cc1 | 23µM* | ? | ? | · | 5% | 4
COc1ccc(S(=O)(=O)N2CCOC23CCN(S(=O)(=O)c2ccc(F)cc2C)CC3)cc1 | 23µM* | ? | -11% | -1% | -19% | -3
